# Data: PubChem BioAssay
# A number with no mark means an inactive call. Where a call stands in place of a potency, no number is given. For some assays here: Potency and affinity values are given separately. The source made the active and inactive calls. Unless noted, no rule for the calls is given here.
# Experiments:
# [1] = antimalarial activity against Dd2 strain (AID 2302;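 active = growth inhibition above 50% at the single 2 µM test dose, taken to imply half-maximal potency below 2 µM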); conditions: P. falciparum Dd2 in RBCs, LDH growth readout, 72 h; at 2 µM; hits give high values
# [2] = HepG2 cytotoxicity, primary screen, cytotoxicity control for P. falciparum antimalarial project, cell-based, ATP luminescence (AID 2303;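 active = inhibition above 50%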); conditions: HepG2 viability, 24-48 h, at 10 µM, hits give high values
# [3] = target: L-lactate dehydrogenase (Plasmodium falciparum (isolate CDC / Honduras)) (UniProt Q27743); assay: PfLDH activity inhibition – cell lysate, 3D7 strain, counter-screen for P. falciparum growth inhibition project (AID 2304); conditions: P. falciparum 3D7 crude extract, LDH APAD/NBT absorbance; at 2 µM; hits give high values
# Sequence of L-lactate dehydrogenase (Plasmodium falciparum (isolate CDC / Honduras)) (Q27743 whole entry, looked up): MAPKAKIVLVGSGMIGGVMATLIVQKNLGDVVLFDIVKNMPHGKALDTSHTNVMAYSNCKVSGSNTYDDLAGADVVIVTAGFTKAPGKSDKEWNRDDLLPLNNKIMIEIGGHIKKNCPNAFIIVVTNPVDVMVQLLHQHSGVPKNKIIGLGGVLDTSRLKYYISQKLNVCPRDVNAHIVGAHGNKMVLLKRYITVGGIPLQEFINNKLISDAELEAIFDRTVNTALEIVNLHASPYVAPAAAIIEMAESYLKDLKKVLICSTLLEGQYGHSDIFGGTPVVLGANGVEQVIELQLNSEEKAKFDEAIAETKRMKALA
# [4] = inhibition of 3D7 malaria parasite growth – strain 3D7 (AID 2306); conditions: P. falciparum 3D7 erythrocytic growth, LDH absorbance, 72 h; at 2 µM; hits give high values
# [5] = target: Calcium-dependent protein kinase 1 (Plasmodium falciparum (isolate 3D7)) (UniProt P62344); assay: PfCDPK1 kinase inhibitors, biochemical, TCAMS library (AID 1159585; cut-off not given, nearly all actives have IC50 up to about 0.98 µM;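 also: inhibitors leave more ATP so luminescence rises with inhibition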); conditions: recombinant PfCDPK1, Kinase-Glo ATP depletion luminescence
# Sequence of Calcium-dependent protein kinase 1 (Plasmodium falciparum (isolate 3D7)) (P62344 whole entry, looked up): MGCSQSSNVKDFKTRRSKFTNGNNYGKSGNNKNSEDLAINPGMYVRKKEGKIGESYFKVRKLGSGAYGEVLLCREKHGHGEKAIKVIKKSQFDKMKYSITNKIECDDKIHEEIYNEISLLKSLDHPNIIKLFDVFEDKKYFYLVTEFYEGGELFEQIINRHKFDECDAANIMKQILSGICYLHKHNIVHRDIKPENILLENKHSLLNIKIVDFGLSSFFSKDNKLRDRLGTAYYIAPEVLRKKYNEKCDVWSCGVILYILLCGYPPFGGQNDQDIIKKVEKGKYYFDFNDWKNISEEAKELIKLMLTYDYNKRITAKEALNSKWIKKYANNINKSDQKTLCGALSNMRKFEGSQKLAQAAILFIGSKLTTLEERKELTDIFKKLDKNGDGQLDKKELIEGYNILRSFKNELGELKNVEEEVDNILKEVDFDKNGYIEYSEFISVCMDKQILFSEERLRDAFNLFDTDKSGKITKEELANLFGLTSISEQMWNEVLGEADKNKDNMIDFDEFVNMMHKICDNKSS
# [6] = target: Plasmodium falciparum protein kinase 6 (PK6, PF3D7_1337100) (UniProt Q8IDW1); assay: PfPK6 kinase inhibitors, biochemical, TCAMS library (AID 1159586); conditions: recombinant PfPK6, Kinase-Glo ATP depletion luminescence
# Sequence of Plasmodium falciparum protein kinase 6 (PK6, PF3D7_1337100) (Q8IDW1 1-305): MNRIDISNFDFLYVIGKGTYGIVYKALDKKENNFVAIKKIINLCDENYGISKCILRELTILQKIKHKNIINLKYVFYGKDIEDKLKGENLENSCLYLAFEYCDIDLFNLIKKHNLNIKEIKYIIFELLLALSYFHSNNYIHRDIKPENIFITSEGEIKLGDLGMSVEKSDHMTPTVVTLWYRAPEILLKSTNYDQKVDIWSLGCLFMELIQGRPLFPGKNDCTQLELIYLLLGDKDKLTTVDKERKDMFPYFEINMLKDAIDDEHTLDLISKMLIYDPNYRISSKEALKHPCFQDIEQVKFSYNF
# [7] = target: Protein kinase 7 (PK7), Plasmodium falciparum 3D7 (PF3D7_0213400) (UniProt Q7YTF7); assay: inhibition of Plasmodium PK7 catalytic activity – biochemical, TCAMS antimalarial set, Kinase-Glo luminescence (AID 1159587); conditions: recombinant PfPK7, Kinase-Glo ATP depletion luminescence
# Sequence of Protein kinase 7 (PK7), Plasmodium falciparum 3D7 (PF3D7_0213400) (Q7YTF7 1-343): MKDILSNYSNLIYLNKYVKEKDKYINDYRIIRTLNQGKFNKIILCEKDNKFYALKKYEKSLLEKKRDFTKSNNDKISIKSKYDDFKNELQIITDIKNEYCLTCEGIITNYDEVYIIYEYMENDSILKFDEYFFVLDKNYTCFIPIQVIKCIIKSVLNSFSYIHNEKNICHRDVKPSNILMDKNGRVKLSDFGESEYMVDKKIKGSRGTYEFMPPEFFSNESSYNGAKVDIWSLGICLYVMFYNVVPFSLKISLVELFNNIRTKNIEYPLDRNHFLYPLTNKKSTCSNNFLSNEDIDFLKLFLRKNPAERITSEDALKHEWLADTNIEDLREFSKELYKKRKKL
# [8] = target: Calcium-dependent protein kinase 4 (Plasmodium falciparum (isolate 3D7)) (UniProt Q8IBS5); assay: PfCDPK4 kinase inhibitors, biochemical, TCAMS library (AID 1159588; cut-off not given, nearly all actives have IC50 up to about 0.91 µM); conditions: recombinant PfCDPK4, Kinase-Glo ATP depletion luminescence
# Sequence of Calcium-dependent protein kinase 4 (Plasmodium falciparum (isolate 3D7)) (Q8IBS5 whole entry, looked up): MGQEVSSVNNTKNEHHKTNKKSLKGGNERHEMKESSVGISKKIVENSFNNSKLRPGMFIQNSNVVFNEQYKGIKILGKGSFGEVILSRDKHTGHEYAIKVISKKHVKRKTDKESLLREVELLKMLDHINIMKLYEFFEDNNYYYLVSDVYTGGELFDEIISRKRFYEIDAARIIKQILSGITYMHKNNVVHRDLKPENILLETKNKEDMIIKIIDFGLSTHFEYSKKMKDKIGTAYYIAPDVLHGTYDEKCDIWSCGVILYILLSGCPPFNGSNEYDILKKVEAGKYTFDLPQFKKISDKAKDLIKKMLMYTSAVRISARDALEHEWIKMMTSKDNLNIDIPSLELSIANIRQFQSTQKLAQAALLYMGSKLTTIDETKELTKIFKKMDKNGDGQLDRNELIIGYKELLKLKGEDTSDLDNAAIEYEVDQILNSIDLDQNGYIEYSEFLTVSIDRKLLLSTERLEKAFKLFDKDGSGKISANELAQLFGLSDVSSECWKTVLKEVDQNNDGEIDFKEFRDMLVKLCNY
Structure (SMILES),growth inhibition [1],inhibition [2] [%],inhibition [3] [%],growth inhibition [4],outcome [5],outcome [6],outcome [7],outcome [8]
O=C(N[C@@H](Cc1ccccc1)C(=O)NCCN1CCCC1)c1ccc(O)c(-c2ccc(Cl)c(Cl)c2)c1,46%,8,-2,95% (active),inactive,inactive,inactive,inactive
COc1ccc2nccc([C@@H](O)CN3CCC(NC(=O)c4cc5cccnc5[nH]4)CC3)c2c1,6%,-8,2,94% (active),inactive,inactive,inactive,inactive
CNC(=O)CC(=O)NCCc1ccc(Cl)cc1,1%,-7,6,99% (active),inactive,inactive,inactive,inactive
CCCNC[C@@H](O)[C@H](Cc1ccccc1)NC(=O)c1cc(NCC)cc(N2CCCC2=O)c1,76% (active),-9,1,100% (active),inactive,inactive,inactive,inactive
COc1ccc(CCN(Cc2cccs2)C(=O)c2cc3sccc3n2C)cc1OC,97% (active),0,1,94% (active),inactive,inactive,inactive,inactive
O=C(Nc1cccc(CN2CCN(Cc3ccc(O)cc3)CC2)c1)c1cccc(C(F)(F)F)c1,15%,21,2,91% (active),inactive,inactive,inactive,inactive
CCCSc1nc2c(c(=O)n1Cc1ccco1)C1(CCCCC1)Cc1ccccc1-2,95% (active),-1,0,100% (active),inactive,inactive,inactive,inactive
CNC(=O)c1cnc(Nc2ccc(N3CCN(C)CC3)cc2)nc1Nc1ccccc1OC,84% (active),8,2,100% (active),inactive,inactive,inactive,inactive
COc1ccc(N2C(N)=NC(N)=NC2(C)C)cc1,29%,0,4,94% (active),inactive,inactive,inactive,inactive
Cc1ccc(-n2c(=O)c3c(n4c(SC(C)C)nnc24)-c2ccccc2CC32CCCCC2)cc1,88% (active),8,0,95% (active),inactive,inactive,inactive,inactive
